Each structure is given as a SMILES string. “And” between values parts separate entries of the source, which are not always exact repeats. Equal values may be shown once. Unmarked numbers belong to inactive results. Inconclusive results are not listed. The source made the active and inactive calls. Unless noted, calls come from the whole dose curve; as a rule, active = well fitted curve in either direction with a large enough effect (not every such curve was filed as active); inconclusive = small, poorly fitted or top-dose-only effect, or another doubt; inactive = flat fitted curve, though single readings scatter.

The source of these data is PubChem BioAssay (NCATS).

Test [1] deals with Lysosomal acid glucosylceramidase (Homo sapiens) (UniProt P04062). Nature of the test: Glucocerebrosidase-p2 (AID 348; in the data active = potency below about 10 µM; note: potency is the fitted concentration of half-maximal effect). Conditions: purified GBA, blue fluorogenic substrate, 40 min. In a few lines: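 Compounds titrated from 0.6 nM upwards against 0.2 nM enzyme in pH 5.9 citric acid/KH2PO4, taurocholate, tween-20; blue fluorogenic substrate 80 uM, 40 min room temperature, stopped and read Ex 365/Em 440 for AC50.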
Sequence of Lysosomal acid glucosylceramidase (Homo sapiens) (P04062 whole entry, looked up): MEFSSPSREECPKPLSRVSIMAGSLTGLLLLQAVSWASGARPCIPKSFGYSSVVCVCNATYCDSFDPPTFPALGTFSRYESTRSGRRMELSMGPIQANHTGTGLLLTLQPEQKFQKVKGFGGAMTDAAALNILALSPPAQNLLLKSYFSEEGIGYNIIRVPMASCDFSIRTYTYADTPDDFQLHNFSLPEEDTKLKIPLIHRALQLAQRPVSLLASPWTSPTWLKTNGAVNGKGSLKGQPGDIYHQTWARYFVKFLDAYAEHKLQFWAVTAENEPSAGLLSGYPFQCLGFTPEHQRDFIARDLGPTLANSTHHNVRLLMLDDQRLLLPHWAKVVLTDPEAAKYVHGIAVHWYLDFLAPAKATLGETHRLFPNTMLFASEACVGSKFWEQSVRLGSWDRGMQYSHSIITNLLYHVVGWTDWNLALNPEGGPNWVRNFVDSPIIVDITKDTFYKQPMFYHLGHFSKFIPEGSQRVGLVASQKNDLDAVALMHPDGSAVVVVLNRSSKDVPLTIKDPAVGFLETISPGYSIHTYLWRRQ

Test [2] can be described thus: AP1 Signaling Pathway (AID 357).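 Note: ME-180 reporter cells stimulated with EGF at its EC50 level; % is set by controls: 0 for no effect and ±100 for the full control effect.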 In a few lines: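 In this screen, ME-180 cells in Opti-MEM with 0.5% dialyzed FBS received EC50 EGF and compound titrations for 5 h. AP-1 reporter beta-lactamase was detected via CCF4 ratio, giving AC50 for positive and negative modulators.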
A short description of test [3]: NFAT Signaling Pathway (AID 444).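 Note: carbachol stimulus at about its EC50 of 1 µM final; % is set by controls: 0 for no effect and ±100 for the full control effect.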 In a few lines: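 Jurkat cells with NFAT-driven β-lactamase reporter and co-expressed M1 receptor, stimulated with carbachol (final 1 uM, ~EC50), compound titration, 5 h at 37 °C. CCF4 loaded 1 h at RT; 460/530 nm ratio gave %activity and AC50.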
Test [4] is described as follows: Stat Signaling Pathway (AID 446).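 Note: ME-180 cervical cancer cells given 40 pM IL-6 alongside compound; SIE-controlled beta-lactamase reporter measured as 460/530 nm FRET emission ratio; % is set by controls: 0 for no effect and ±100 for the full control effect.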 Conditions: ME-180 (cervical carcinoma) SIE beta-lactamase reporter, IL-6 stimulated, 5 h. In a few lines:
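IL-6/STAT signaling read in ME-180 cells via an SIE beta-lactamase reporter. Stimulus was 40 pM IL-6 (its AC50) for 5 hrs, so both activation and inhibition register.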

The target in test [5] is Glucocorticoid receptor (Homo sapiens) (UniProt P04150). Nature of the test: GR-GFP Redistribution (AID 450;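 active = compounds whose dose series gives a full or clear partial fitted curve of increased nuclear translocation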; note: potency is the fitted concentration of half-maximal effect). Conditions: U2OS GR-GFP nuclear translocation, laser cytometry, 2 h.
Sequence of Glucocorticoid receptor (Homo sapiens) (P04150 whole entry, looked up, the tested form may be a part): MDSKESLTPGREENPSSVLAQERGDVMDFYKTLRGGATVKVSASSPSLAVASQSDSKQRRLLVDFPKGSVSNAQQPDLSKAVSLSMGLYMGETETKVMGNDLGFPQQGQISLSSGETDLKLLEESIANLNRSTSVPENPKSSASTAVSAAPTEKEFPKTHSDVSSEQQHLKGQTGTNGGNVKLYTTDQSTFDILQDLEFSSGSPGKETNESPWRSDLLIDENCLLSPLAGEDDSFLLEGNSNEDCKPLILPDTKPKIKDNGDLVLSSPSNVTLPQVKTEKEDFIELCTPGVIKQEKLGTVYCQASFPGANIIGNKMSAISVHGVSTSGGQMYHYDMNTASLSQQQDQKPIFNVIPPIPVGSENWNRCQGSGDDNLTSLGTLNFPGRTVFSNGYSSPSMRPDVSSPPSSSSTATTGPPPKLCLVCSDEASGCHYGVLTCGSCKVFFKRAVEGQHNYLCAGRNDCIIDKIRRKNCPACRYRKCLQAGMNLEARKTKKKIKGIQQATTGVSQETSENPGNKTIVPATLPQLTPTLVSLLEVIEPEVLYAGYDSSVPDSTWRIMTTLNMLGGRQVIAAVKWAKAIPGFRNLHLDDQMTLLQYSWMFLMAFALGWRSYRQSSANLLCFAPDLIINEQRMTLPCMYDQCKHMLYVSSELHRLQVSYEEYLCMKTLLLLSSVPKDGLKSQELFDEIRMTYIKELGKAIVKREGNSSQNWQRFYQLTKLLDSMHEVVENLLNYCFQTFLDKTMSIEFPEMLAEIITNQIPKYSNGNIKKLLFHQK
Test [6] shares this target. Kind of test: GR-EFC Redistribution (AID 451; calls by dose curve; note: potency is the fitted concentration of half-maximal effect). Conditions: CHO-K1 GR-EFC translocation, beta-gal luminescence, 2 h. In a few lines: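 CHO-K1 cells expressing nuclear EA and GR-ED fragments of b-gal; compounds titrated up to 46 uM final, 2 h at 37 C. GR nuclear translocation read as complemented b-gal luminescence after 1 h RT detection.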
For test [7], the target named is Mitogen-activated protein kinase 10 (Mus musculus) (UniProt Q61831). Kind of test: JNK3 AlphaScreen Assay (AID 530).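 Note: kinase came from lysate of stimulated human HepG2 cells; signal reports phosphorylation of biotinylated GST-cJun 1-79 at Ser73 with 10 µM ATP; % is set by controls: 0 for no effect and ±100 for the full control effect.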 In a few lines:
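Pre-activated (IL-1β/TNFα) JNK3 in HepG2 lysates phosphorylates biotin-GST-cJun(1-79), 10 uM ATP; anti-phospho-cJun(Ser73) AlphaScreen read at room temperature, pH 7.6 Tris buffer. Compounds pre-incubated 15 min as titrations.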

Test [8] has as its target Cytochrome P450 1A2 (Homo sapiens) (UniProt P05177). Kind of test: p450-cyp1a2 (AID 410; calls by dose curve; note: potency is the fitted concentration of half-maximal effect). In a few lines: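 20nM CYP1A2 with 100uM Luciferin-ME (at Km) in 100mM KPO4; compound preincubated 10 min, NADPH regeneration added, 60 min at room temperature. Luciferin quantified by luminescence after detection reagent; normalized to 57 uM furafylline.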
Test [9] can be described thus: Cell Viability - BJ (AID 421; calls by dose curve;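 note: potency is the fitted concentration of half-maximal effect; cells exposed to compound for 40 hours at 37 °C before readout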). As to conditions: BJ fibroblast viability, qHTS. In a few lines:
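Quantitative HTS: ATP depletion in BJ cells after 40 hr compound exposure in complete culture medium, detected with CellTiter-Glo; AC50 from standard Hill fits.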

Test [10] in a line: Cell Viability - Jurkat (AID 426;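 active = dose-dependent loss of cell ATP signal giving a full or clear fitted curve, ranked by lower potency value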; note: potency is the fitted concentration of half-maximal effect). Conditions: qHTS. In a few lines:
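Jurkat (Clone E6-1) cells, 5000/well in complete medium, exposed to compounds for 40 hr at 37C; intracellular ATP measured by CellTiter-Glo luminescence after 20 min at room temperature. AC50 from Hill fits.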

Test [11] can be described thus: Cell Viability - Hek293 (AID 427;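 active = compounds whose dose-response curve shows a full or clear partial loss of cell viability, called from curve shape rather than a numeric limit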;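 note: potency is the fitted concentration of half-maximal effect; cells exposed to compound for 40 hours at 37 °C before reading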). As to conditions: qHTS. In a few lines: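 AC50 values derive from Hill-modelled concentration-response of ATP-based luminescence, normalized between DMSO-only and 100 uM tamoxifen controls. Cells were exposed in complete culture medium for 40 hr at 37 °C before detection.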
The nature of test [12]: Cell Viability - HepG2 (AID 433; calls by dose curve;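 note: potency is the fitted concentration of half-maximal effect; potency for ATP loss meaning cytotoxicity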). As to conditions: qHTS. In a few lines: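 In this qHTS format, a 40 h, 37 °C compound incubation of HepG2 cells in complete medium precedes a 20 min CellTiter-Glo step at room temperature. Tamoxifen and doxorubicin serve as positive controls; Hill-equation fits yield AC50.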
A general note: qHTS replaces the single test concentration by a dilution series.

Test [13] can be described thus: Cell Viability - MRC5 (AID 434; calls by dose curve;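 note: potency is the fitted concentration of half-maximal effect; potency reflects cytotoxicity seen as loss of intracellular ATP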). As to conditions: MRC5 lung fibroblast viability, qHTS. In a few lines:
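MRC5 normal human lung fibroblasts, 1500 cells/well, exposed to compound for 40 hr at 37 C. Cellular ATP was read by CellTiter-Glo luminescence; data normalized to DMSO and 100 uM tamoxifen, with AC50 from Hill fits.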

Test [14] in a line: Cell Viability - SK-N-SH (AID 435; calls by dose curve;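 note: potency is the fitted concentration of half-maximal effect; compound exposure lasted 40 h at 37 °C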). Conditions: SK-N-SH neuroblastoma cell viability qHTS. In a few lines:
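Human neuroblastoma line, 40 h exposure at 37 °C, ATP quantified via luciferase luminescence; DMSO and 100 uM tamoxifen define 0 and 100% inhibition for AC50 fitting.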

Test [15] is described as follows: Cell Viability - N2a (AID 540; active = well fitted curve in the direction sought with a large enough effect; an effect the other way counts as inactive or inconclusive;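 note: plate controls were DMSO alone for no effect and tamoxifen control for full effect; nearly all actives have a fitted effect of over 45% in size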). As to conditions: N2a mouse neuroblastoma cell viability; activity change, negative = cytotoxicity: at 92.2 µM (top of the series). In a few lines: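 Mouse neuroblastoma N2a cells, 1500/well, exposed to compounds 40 h at 37 °C in complete medium. Viability measured as cellular ATP by CellTiter-Glo luminescence; AC50 from Hill fits of concentration-response.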

Test [16] can be described thus: Cell Viability - NIH 3T3 (AID 541; active = well fitted curve in the direction sought with a large enough effect; an effect the other way counts as inactive or inconclusive;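 note: plate controls were DMSO alone for no effect and tamoxifen positive control for full effect; nearly all actives have a fitted effect of over 25% in size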). As to conditions: NIH 3T3 cell viability, qHTS; at 92.2 µM (top of the series). In a few lines:
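Mouse NIH 3T3 fibroblasts, 1000 cells/well, rested 5 hr at 37 °C, then exposed to compound for 40 hr at 37 °C in complete medium. Viability read as intracellular ATP by CellTiter-Glo luminescence; AC50 from Hill-equation fits of concentration-response data.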

Test [17] can be described thus: Cell Viability - HUV-EC-C (AID 542; active = well fitted curve in the direction sought with a large enough effect; an effect the other way counts as inactive or inconclusive; note: % is set by controls: 0 for no effect and ±100 for the full control effect; nearly all actives have a fitted effect of over 35% in size). In a few lines: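 HUV-EC-C human vascular endothelial cells, 1000/well, exposed to compound for 40 hr at 37 °C in complete medium. Intracellular ATP was read by CellTiter-Glo luminescence. AC50 came from Hill-equation fits of concentration-response data.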
The nature of test [18]: Cell Viability - H-4-II-E (AID 543; active = well fitted curve in the direction sought with a large enough effect; an effect the other way counts as inactive or inconclusive; note: % is set by controls: 0 for no effect and ±100 for the full control effect; nearly all actives have a fitted effect of over 35% in size). In a few lines:
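Rat hepatoma H-4-II-E cells, 1500 per well, treated 40 h at 37 °C in complete medium. Cellular ATP read by CellTiter-Glo luminescence; AC50 from Hill fits of concentration-response.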

Test [19] in a line: Cell Viability - SH-SY5Y (AID 544; active = well fitted curve in the direction sought with a large enough effect; an effect the other way counts as inactive or inconclusive;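 note: 0% = DMSO alone and -100% = 100 µM tamoxifen; nearly all actives have a fitted effect of over 55% in size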). As to conditions: SH-SY5Y neuroblastoma cell viability; viability change, negative = cytotoxic: at 92.2 µM (top of the series). In a few lines:
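SH-SY5Y human neuroblastoma cells (1500/well) incubated 5 h, then compound-treated 40 h at 37 °C in complete medium. Viability read as intracellular ATP by CellTiter-Glo luminescence after 20 min; AC50 from Hill-equation fits of qHTS concentration-response.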

Test [20] in a line: Cell Viability - Renal Proximal Tubule (AID 545; active = well fitted curve in the direction sought with a large enough effect; an effect the other way counts as inactive or inconclusive;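 note: 0% = DMSO only and -100% = 100 µM tamoxifen; nearly all actives have a fitted effect of over 40% in size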). As to conditions: renal proximal tubule cells viability, primary cells of rat origin; activity change, negative = cytotoxicity: at 91.7 µM (top of the series). In a few lines:
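In this qHTS format, normal rat kidney-derived proximal tubule cells in complete culture medium receive compound titrations, then sit 40 hours at 37 °C before luciferase-based ATP quantitation; potency is reported as AC50 from concentration-response curves.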

Sequence of Cytochrome P450 1A2 (Homo sapiens) (P05177 whole entry, looked up): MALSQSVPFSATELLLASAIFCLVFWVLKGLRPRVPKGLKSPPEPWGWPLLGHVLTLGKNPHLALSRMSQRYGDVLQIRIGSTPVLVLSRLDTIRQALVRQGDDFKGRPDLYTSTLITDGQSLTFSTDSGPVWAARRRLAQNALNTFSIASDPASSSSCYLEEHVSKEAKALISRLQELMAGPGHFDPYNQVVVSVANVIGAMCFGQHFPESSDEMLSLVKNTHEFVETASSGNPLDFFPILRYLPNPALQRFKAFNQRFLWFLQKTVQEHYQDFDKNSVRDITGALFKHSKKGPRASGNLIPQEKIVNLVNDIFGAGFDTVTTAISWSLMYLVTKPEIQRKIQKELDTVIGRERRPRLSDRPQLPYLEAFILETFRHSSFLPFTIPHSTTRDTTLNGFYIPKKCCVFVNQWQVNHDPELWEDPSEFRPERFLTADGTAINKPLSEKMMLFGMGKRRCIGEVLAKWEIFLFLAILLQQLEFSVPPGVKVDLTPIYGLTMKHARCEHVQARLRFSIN

Turning to `O=C(O)CCc1nc(-c2ccccc2)c(-c2ccccc2)o1`, the Potency was above 11.4 µM in test [1]; > 46 µM and > 20.6 µM in test [5]; > 46 µM and > 20.6 µM and > 9.22 µM in test [6]. For the same compound, the call in [2], in test [3] and in [7] was inactive. The activity, negative = inhibition in test [4] (at 7.69 µM (top of the series)) was 5.68%; in test [4] (at 17.2 µM (top of the series)), -0.803%; in [4] (at 38 µM (top of the series)), -12.8%.

As to `NC(N)=Nc1nc(CSCC/C(N)=N/S(N)(=O)=O)cs1`, the result in test [2], in test [3] and in test [7] was inactive. In addition, the activity, negative = inhibition in test [4] (at 17.2 µM (top of the series)) was 12% and 11.5%; in test [4] (at 38 µM (top of the series)), 1.63%. Besides, the Potency in [5] was > 46 µM and > 20.6 µM; in test [6], > 46 µM and > 20.6 µM.

As for `O=C1NC(=O)C(c2ccccc2)(c2ccccc2)N1`, the call in test [2], in test [3] and in [7] was inactive. Also, the Potency entry in test [8], in test [15], in test [17], in [18], in test [19] and in test [20] was “inactive” throughout. In addition, the Potency in test [9], in test [10], in test [11], in test [12], in [13] and in test [14] was above 92 µM throughout. For the same compound, the Potency in test [5] was > 46 µM and > 20.6 µM; in test [6] it was above 46 µM. Moreover, the activity, negative = inhibition in [4] (at 17.2 µM (top of the series)) is -0.146%; in [4] (at 38 µM (top of the series)) it was -3.08%. Further, the activity change, negative = cytotoxicity in test [16] is -17.5%.

`CCCCC1C(=O)N(c2ccccc2)N(c2ccccc2)C1=O`: the call in [2], in test [3] and in test [7] was inactive. Moreover, the Potency result in [8], in test [15], in test [17], in test [18], in [19] and in test [20] was “inactive” in each case. For the same compound, the Potency in [9] was above 92 µM; in [11] it was above 92 µM; in test [12] it was above 92 µM; in test [13] it was above 92 µM; in test [14], above 92 µM; in test [5] it was > 46 µM and > 20.6 µM. Also, the Potency in test [6] is above 46 µM. In addition, the activity, negative = inhibition in test [4] (at 17.2 µM (top of the series)) was -15.3%; in test [4] (at 38 µM (top of the series)) it was -22.4%. The activity change, negative = cytotoxicity in [16] is -19.1%.

For the compound `Clc1ccc(Cn2c(CN3CCCC3)nc3ccccc32)cc1`, the call in [2], in test [3] and in [7] was inactive. Moreover, the Potency in [8] was 10 µM (active) and 3.98 µM (active); in [5], > 46 µM and > 20.6 µM; in test [6] it was > 46 µM and > 20.6 µM. Also, the activity, negative = inhibition is -8.1% and 3.26% in test [4] (at 17.2 µM (top of the series)); 0.465% in [4] (at 38 µM (top of the series)).

On to `CCN(CC)CCOC(=O)c1ccc(N)cc1`, for which the outcome in [2] and in test [7] was inactive. Moreover, in test [8], the Potency entry was “inactive”. Moreover, the activity, negative = inhibition in test [4] (at 17.2 µM (top of the series)) was 13%; in test [4] (at 38 µM (top of the series)), -13.6%.

As to `COc1ccccc1N1CCN(CCCNc2cc(=O)n(C)c(=O)n2C)CC1`, the result in test [2], in test [3] and in test [7] was inactive. The Potency entry in test [8] is “inactive”. The activity, negative = inhibition in test [4] (at 17.2 µM (top of the series)) is -0.455%; in test [4] (at 38 µM (top of the series)), 1.93%.

Take `C[N+](C)(C)CCCCCC[N+](C)(C)C`: the call in test [2], in test [3] and in test [7] was inactive. In test [8], the Potency result was “inactive”. Besides, the activity, negative = inhibition is 8.45% in [4] (at 17.2 µM (top of the series)) and 9.91% in test [4] (at 38 µM (top of the series)).

As to `CC(=O)c1ccc(S(=O)(=O)NC(=O)NC2CCCCC2)cc1`, the outcome in test [2], in test [3] and in [7] was inactive. Moreover, the Potency result in test [8], in test [15], in test [17], in test [18], in test [19] and in test [20] was “inactive” in each case. For the same compound, the Potency in [9], in test [10], in [11], in test [12], in test [13] and in [14] was above 92 µM each time. In addition, the Potency was > 46 µM and > 20.6 µM in test [5]; > 46 µM and > 20.6 µM in test [6]. Also, the activity, negative = inhibition in test [4] (at 17.2 µM (top of the series)) is -1.46%; in test [4] (at 38 µM (top of the series)), -26.2%. Besides, in test [16], the activity change, negative = cytotoxicity was -15.1%.

As for `NCCS`, the compound was called inactive in test [2], in test [3] and in test [7]. For the same compound, in test [8], the Potency entry is “inactive”. Also, in [4] (at 38 µM (top of the series)), the activity, negative = inhibition is -9.49%.
